Of roughly 7,900 targets only a part is listed; those with a hit were picked by preference. About 0.6% of all pairs of compound and target were hits. Unmarked numbers belong to inactive results.
compound: CS(=O)(=O)c1ccc(-c2cnc(N)c(C(=O)Nc3ccccc3)n2)cc1; experiment: log2 fold change, soluble protein after heating vs DMSO (PISA); higher = thermal stabilisation; K562 cells, 10 uM, 30 min; active = over 0.2 and 3.5 SD of the protein, either way, in both replicates (recomputed)
Method in brief: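 K562 cells at 2×10^6 cells/mL were exposed to 10 μM compound for 30 min, then aliquots were heated for 3 min across 48°C-58°C, pooled, and extracted in PBS containing 0.5% NP-40 at 4°C. The supernatant after 21,000xg for 90 min was taken as soluble protein and measured by TMTpro 16plex LC-MS/MS with channel sums equalised. Thermal stability is reported relative to control samples, with values from duplicates. Fold changes are given on a log2 scale.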

Sequence of UniProt O15355 (O15355 whole entry, looked up): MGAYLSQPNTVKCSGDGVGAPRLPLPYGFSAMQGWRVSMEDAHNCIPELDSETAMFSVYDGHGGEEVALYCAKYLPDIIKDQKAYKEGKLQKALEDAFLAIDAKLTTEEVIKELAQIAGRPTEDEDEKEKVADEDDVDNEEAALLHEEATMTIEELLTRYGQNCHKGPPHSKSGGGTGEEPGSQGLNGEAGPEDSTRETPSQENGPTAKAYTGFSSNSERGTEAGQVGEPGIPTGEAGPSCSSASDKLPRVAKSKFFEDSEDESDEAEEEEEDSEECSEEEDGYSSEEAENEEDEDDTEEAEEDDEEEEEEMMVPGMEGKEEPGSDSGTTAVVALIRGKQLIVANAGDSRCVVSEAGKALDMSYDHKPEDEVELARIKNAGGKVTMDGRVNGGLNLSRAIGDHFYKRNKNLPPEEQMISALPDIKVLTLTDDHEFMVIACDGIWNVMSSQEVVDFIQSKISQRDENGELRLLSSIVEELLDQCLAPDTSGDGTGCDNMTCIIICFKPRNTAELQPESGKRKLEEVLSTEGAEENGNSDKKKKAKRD
Sequence of UniProt Q15008 (Q15008 whole entry, looked up): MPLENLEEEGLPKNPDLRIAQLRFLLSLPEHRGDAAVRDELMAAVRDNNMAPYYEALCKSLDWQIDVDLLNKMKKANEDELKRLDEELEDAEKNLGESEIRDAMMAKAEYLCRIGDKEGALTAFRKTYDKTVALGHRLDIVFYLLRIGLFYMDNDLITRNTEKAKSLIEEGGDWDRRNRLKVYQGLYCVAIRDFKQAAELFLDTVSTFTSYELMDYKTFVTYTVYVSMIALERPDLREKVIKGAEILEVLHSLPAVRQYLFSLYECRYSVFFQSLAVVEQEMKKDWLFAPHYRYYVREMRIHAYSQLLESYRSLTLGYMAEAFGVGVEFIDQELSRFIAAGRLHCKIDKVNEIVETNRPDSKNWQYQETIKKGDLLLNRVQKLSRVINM
Sequence of UniProt P31323 (P31323 whole entry, looked up): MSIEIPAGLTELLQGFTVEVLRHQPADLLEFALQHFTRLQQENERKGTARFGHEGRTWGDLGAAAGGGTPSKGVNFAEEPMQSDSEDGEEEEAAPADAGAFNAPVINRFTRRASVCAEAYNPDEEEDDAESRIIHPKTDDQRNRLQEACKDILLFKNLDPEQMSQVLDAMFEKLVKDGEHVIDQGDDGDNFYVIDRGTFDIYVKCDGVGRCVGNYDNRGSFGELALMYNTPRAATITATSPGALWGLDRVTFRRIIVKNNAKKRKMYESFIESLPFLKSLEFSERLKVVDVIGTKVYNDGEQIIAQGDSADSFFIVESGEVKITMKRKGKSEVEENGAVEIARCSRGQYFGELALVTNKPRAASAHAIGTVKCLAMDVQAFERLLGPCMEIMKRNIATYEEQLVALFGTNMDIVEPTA
Sequence of UniProt P11216 (P11216 whole entry, looked up): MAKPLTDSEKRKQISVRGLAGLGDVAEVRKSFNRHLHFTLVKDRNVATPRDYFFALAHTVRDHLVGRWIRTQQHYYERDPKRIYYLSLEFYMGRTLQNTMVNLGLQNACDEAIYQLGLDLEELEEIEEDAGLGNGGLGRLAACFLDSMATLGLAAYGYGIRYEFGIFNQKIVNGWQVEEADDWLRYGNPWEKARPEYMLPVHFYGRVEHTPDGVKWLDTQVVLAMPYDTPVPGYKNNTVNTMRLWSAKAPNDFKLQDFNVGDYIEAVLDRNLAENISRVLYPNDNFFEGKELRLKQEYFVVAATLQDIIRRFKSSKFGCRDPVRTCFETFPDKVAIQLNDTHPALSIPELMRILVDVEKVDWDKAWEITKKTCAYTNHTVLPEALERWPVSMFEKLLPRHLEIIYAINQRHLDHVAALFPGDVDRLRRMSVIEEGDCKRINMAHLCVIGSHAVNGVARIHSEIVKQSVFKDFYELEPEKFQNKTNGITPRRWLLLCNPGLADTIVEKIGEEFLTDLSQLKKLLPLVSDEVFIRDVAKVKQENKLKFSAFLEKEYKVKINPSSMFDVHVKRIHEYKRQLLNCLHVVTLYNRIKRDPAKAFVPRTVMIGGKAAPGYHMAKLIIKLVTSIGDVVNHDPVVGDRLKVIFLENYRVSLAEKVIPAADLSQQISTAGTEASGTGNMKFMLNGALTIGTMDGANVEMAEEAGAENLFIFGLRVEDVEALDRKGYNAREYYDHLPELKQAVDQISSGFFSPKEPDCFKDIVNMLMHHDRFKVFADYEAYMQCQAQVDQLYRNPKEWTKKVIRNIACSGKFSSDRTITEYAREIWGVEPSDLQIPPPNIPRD
Sequence of UniProt Q8TBX8 (Q8TBX8 whole entry, looked up): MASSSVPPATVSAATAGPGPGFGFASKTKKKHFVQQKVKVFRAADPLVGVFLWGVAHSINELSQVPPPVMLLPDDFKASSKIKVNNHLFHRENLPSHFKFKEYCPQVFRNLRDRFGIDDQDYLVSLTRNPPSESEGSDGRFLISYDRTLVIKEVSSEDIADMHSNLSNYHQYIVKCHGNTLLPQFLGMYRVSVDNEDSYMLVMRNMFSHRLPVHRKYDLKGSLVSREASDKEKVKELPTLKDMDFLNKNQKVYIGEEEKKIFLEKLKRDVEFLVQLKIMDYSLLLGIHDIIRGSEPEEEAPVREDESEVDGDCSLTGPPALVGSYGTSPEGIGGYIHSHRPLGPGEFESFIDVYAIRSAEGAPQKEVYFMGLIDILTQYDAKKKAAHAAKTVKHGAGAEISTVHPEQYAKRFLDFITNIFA
Sequence of UniProt O00232 (O00232 whole entry, looked up): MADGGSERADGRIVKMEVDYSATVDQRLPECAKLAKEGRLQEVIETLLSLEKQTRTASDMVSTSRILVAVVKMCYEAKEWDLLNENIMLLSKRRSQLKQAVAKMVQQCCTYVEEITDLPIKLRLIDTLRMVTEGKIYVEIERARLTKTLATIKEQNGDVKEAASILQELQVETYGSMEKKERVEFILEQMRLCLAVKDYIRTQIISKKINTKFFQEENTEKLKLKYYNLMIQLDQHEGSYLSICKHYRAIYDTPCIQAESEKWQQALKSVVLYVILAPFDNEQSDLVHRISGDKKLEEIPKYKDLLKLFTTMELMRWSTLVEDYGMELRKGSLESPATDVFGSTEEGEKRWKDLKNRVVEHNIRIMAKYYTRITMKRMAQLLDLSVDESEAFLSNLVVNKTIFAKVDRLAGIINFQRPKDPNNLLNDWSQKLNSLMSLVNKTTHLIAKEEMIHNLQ
Sequence of UniProt P06737 (P06737 whole entry, looked up): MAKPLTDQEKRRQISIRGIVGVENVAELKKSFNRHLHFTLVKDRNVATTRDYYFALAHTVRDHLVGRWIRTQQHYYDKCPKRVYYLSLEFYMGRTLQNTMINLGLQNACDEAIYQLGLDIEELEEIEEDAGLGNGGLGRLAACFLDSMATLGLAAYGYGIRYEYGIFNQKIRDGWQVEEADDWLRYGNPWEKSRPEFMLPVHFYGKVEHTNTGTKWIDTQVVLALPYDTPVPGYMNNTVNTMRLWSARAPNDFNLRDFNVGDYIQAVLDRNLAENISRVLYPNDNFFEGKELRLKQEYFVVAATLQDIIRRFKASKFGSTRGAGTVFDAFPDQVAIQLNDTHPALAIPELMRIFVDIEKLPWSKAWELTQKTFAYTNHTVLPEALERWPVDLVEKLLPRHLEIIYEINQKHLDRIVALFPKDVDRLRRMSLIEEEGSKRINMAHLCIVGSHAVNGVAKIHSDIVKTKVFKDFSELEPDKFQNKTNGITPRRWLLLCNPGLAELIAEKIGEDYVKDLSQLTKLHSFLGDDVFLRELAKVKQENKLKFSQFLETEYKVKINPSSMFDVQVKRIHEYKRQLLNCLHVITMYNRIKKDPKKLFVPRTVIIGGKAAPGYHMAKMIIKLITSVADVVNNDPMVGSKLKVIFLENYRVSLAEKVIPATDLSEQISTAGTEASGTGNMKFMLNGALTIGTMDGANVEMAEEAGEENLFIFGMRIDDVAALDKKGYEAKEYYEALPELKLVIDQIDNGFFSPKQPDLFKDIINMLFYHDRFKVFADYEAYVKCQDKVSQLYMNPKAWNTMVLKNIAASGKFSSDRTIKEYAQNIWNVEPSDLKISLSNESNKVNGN
Sequence of UniProt O00233 (O00233 whole entry, looked up): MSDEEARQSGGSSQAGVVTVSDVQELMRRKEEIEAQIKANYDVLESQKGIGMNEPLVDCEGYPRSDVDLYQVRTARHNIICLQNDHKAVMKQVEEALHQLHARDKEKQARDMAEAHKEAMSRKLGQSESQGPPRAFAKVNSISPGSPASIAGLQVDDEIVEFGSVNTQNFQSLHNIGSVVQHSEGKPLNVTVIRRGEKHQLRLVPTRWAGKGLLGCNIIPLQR
Sequence of UniProt O43164 (O43164 whole entry, looked up): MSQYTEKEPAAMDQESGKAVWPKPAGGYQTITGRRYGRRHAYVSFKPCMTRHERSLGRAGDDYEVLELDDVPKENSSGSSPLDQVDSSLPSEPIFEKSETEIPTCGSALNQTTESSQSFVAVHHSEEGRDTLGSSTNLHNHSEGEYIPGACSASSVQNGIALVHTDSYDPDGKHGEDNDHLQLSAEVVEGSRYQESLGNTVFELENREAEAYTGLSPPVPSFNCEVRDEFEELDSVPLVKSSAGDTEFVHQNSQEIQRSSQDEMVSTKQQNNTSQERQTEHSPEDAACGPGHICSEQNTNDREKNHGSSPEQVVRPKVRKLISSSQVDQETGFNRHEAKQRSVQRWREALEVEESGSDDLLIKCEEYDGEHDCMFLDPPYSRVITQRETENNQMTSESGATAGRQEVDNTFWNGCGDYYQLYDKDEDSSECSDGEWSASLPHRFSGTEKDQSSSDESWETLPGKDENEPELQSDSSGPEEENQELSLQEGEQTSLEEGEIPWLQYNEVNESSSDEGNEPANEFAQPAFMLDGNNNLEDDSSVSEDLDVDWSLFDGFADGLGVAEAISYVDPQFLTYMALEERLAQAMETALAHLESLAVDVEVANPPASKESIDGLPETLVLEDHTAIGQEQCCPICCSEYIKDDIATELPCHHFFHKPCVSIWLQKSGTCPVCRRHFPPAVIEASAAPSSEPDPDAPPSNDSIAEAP

Row | Target | log2 fold change
1 | PARN (UniProt O95453) | 0.028
2 | PEF1 (UniProt Q9UBV8) | 0.119
3 | POLD1 (UniProt P28340) | 0.019
4 | PARG (UniProt Q86W56) | -0.027
5 | PRMT7 (UniProt Q9NVM4) | 0.063
6 | PDLIM7 (UniProt Q9NR12) | -0.01
7 | POLD3 (UniProt Q15054) | 0.177
8 | POLR2A (UniProt P24928) | 0.027
9 | PLD3 (UniProt Q8IV08) | -0.034
10 | PPIL1 (UniProt Q9Y3C6) | -0.029
11 | PPP2R5A (UniProt Q15172) | -0.018
12 | PPOX (UniProt P50336) | 0.173
13 | PLBD2 (UniProt Q8NHP8) | 0.014
14 | PRKAR2B (UniProt P31323) | -0.026
15 | PJA2 (UniProt O43164) | 0.032
16 | PCBP1 (UniProt Q15365) | 0.012
17 | PGK2 (UniProt P07205) | 0.016
18 | PSMD6 (UniProt Q15008) | 0.033
19 | POLR2K (UniProt P53803) | 0.029

Row | Target | log2 fold change
20 | PSMD9 (UniProt O00233) | -0.041
21 | PDSS2 (UniProt Q86YH6) | -0.034
22 | PYGL (UniProt P06737) | -0.122
23 | PYGB (UniProt P11216) | -0.305 (active)
24 | PDE12 (UniProt Q6L8Q7) | 0.047
25 | POLR1A (UniProt O95602) | 0.076
26 | PBK (UniProt Q96KB5) | 0.048
27 | PFAS (UniProt O15067) | -0.062
28 | PRKACA (UniProt P17612) | 0.009
29 | PSMD12 (UniProt O00232) | 0.053
30 | POGLUT1 (UniProt Q8NBL1) | 0.064
31 | PTDSS1 (UniProt P48651) | -0.029
32 | PRKAB2 (UniProt O43741) | -0.08
33 | PPM1G (UniProt O15355) | 0.114
34 | PARL (UniProt Q9H300) | -0.004
35 | PIP4K2C (UniProt Q8TBX8) | 1.06 (active)
36 | PRPF4B (UniProt Q13523) | 0.024
37 | POM121 (UniProt Q96HA1) | 0.024
